According to PubChem BioAssay (NCATS):
Inconclusive results are not listed. The source made the active and inactive calls. The call rests on the fitted dose curve; in most records, active means well fitted curve in the direction sought with a large enough effect; inconclusive means small, poorly fitted or top-dose-only effect, or another doubt; inactive means no such curve, though single readings can be large; an effect the other way counts as inactive or inconclusive.

Key:
[1] = Quantitative High-Throughput drug screen in 47 multiple myeloma cell lines against the NCATS MIPE library collection: FR4_PLB cell viability assay (AID 1918924; further: nearly all actives have a fitted effect of over 35% in size)
Method in brief: (§1)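 Steps: seed 500 cells per well; pin-transfer MIPE 4.0 library; incubate 48 h at 37C, 5% CO2, humidified; add CellTiter-Glo, 5 min room temperature; read luminescence.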

[2] = Quantitative High-Throughput drug screen in 47 multiple myeloma cell lines against the NCATS MIPE library collection: EJM_DSMZ cell viability assay (AID 1918926; further: nearly all actives have a fitted effect of over 30% in size)
Method in brief: (§2)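 Approved and investigational drugs from MIPE 4.0 were added by pin tool to 500 cells per well. After 48 hours at 37C, ATP-based CellTiter-Glo luminescence indicated remaining viability.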

[3] = Quantitative High-Throughput drug screen in 47 multiple myeloma cell lines against the NCATS MIPE library collection: ARD_JJKsccE7 cell viability assay (AID 1918929)
Method in brief: as §2

[4] = Quantitative High-Throughput drug screen in 47 multiple myeloma cell lines against the NCATS MIPE library collection: Karpas620_DSMZ cell viability assay (AID 1918959); further: nearly all actives have a fitted effect of over 30% in size
Method in brief: as §1

[5] = Quantitative High-Throughput drug screen in 47 multiple myeloma cell lines against the NCATS MIPE library collection: KMM1_JCRB cell viability assay (AID 1918960); further: nearly all actives have a fitted effect of over 30% in size
Method in brief: (§3)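 500 cells/well; MIPE 4.0 library pinned in; 48 h, 37 °C, 5% CO2; CellTiter-Glo ATP luminescence. Controls: DMSO = 100% viability, medium only = 0%.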

[6] = Quantitative High-Throughput drug screen in 47 multiple myeloma cell lines against the NCATS MIPE library collection: JIM3_ECACC cell viability assay (AID 1918963; further: nearly all actives have a fitted effect of over 35% in size)
Method in brief: as §1

[7] = Quantitative High-Throughput drug screen in 47 multiple myeloma cell lines against the NCATS MIPE library collection: JIM1_ECACC cell viability assay (AID 1918964)
Method in brief: as §2

[8] = Quantitative High-Throughput drug screen in 47 multiple myeloma cell lines against the NCATS MIPE library collection: JJN3_DSMZ cell viability assay (AID 1918966; further: nearly all actives have a fitted effect of over 50% in size)
Method in brief: as §2

[9] = Quantitative High-Throughput drug screen in 47 multiple myeloma cell lines against the NCATS MIPE library collection: H1112_PLB cell viability assay (AID 1918967; further: nearly all actives have a fitted effect of over 30% in size)
Method in brief: as §2

[10] = Quantitative High-Throughput drug screen in 47 multiple myeloma cell lines against the NCATS MIPE library collection: Karpas25_ECACC cell viability assay (AID 1918968; further: nearly all actives have a fitted effect of over 35% in size)
Method in brief: as §2

[11] = Quantitative High-Throughput drug screen in 47 multiple myeloma cell lines against the NCATS MIPE library collection: KMS27_JCRB cell viability assay (AID 1918970); further: nearly all actives have a fitted effect of over 30% in size
Method in brief: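 ATP-based viability (CellTiter-Glo luminescence) is measured in cells treated 48 h with approved and investigational drugs at 37 °C. Controls are DMSO-only wells for full viability and media-only wells for none.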

[12] = Quantitative High-Throughput drug screen in 47 multiple myeloma cell lines against the NCATS MIPE library collection: KMS12PE_JCRB cell viability assay (AID 1918972); further: nearly all actives have a fitted effect of over 30% in size
Method in brief: (§4)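 CellTiter-Glo luminescence (ATP) after 48 h compound exposure, 37C/5% CO2; 500 cells/well; MIPE 4.0 approved/investigational drugs pinned in; DMSO = 100%, media only = 0% viability.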

[13] = Quantitative High-Throughput drug screen in 47 multiple myeloma cell lines against the NCATS MIPE library collection: Delta47_JCRB cell viability assay (AID 1918925; further: nearly all actives have a fitted effect of over 45% in size)
Method in brief: as §2

[14] = Quantitative High-Throughput drug screen in 47 multiple myeloma cell lines against the NCATS MIPE library collection: ARP1_JJKsccF8 cell viability assay (AID 1918928; further: nearly all actives have a fitted effect of over 40% in size)
Method in brief: as §3

[15] = Quantitative High-Throughput drug screen in 47 multiple myeloma cell lines against the NCATS MIPE library collection: KMS12BM_JCRB cell viability assay (AID 1918971); further: nearly all actives have a fitted effect of over 35% in size
Method in brief: as §1

[16] = Quantitative High-Throughput drug screen in 47 multiple myeloma cell lines against the NCATS MIPE library collection: INA6_PLB cell viability assay (AID 1918965; further: nearly all actives have a fitted effect of over 55% in size)
Method in brief: as §4

[17] = Quantitative High-Throughput drug screen in 47 multiple myeloma cell lines against the NCATS MIPE library collection: AMO1_DSMZ cell viability assay (AID 1918927; further: nearly all actives have a fitted effect of over 30% in size)
Method in brief: as §2

[18] = Quantitative High-Throughput drug screen in 47 multiple myeloma cell lines against the NCATS MIPE library collection: Karpas417_ECACC cell viability assay (AID 1918961); conditions: Karpas417 myeloma viability, CellTiter-Glo ATP luminescence, 48 h; viability (% of DMSO): at 45.8 µM (top of the series)
Method in brief: as §4

Measured: Potency
Potency means the concentration at half of the fitted maximal effect.

Nc1c2c(nc3ccccc13)CCCC2
active: [8] 5.26 µM
not listed: [13] | [14] | [15] | [16] | [17] | [18]
inactive: all other assays above

COc1nc(C)nc(Cl)c1NC1=NCCN1
active: [13] 11.8 µM | [9] 7.43 µM | [10] 9.35 µM
not listed: [2] | [5] | [8] | [16] | [17] | [18]
inactive: all other assays above

Cn1ccc2cc3c(cc21)CCN3C(=O)Nc1cccnc1
active: [16] 14.8 µM | [9] 20.9 µM | [10] 20.9 µM | [12] 20.9 µM
inactive: [1] | [2] | [14] | [4]

COc1cc2c(c(OC)c1OC)-c1ccc(OC)c(=O)cc1[C@@H](NC(C)=O)CC2
active: [18] 0.0033 µM
not listed: [8] | [9] | [11] | [13] | [14] | [15]
inactive: all other assays above

CN(C)C(=O)C(CCN1CCC(O)(c2ccc(Cl)cc2)CC1)(c1ccccc1)c1ccccc1
inactive: [17] | [3] | [4] | [11] | [12]
active: [1] 20.9 µM | [13] 20.9 µM | [6] 20.9 µM | [16] 18.7 µM | [8] 18.7 µM | [10] 18.7 µM

CC(C)(Oc1ccc(C2CC2(Cl)Cl)cc1)C(=O)O (centres undefined)
inactive: [1] | [2] | [3] | [4] | [6] | [9] | [15] | [12]

NCCc1cnc[nH]1
active: [2] 14.8 µM | [4] 0.0148 µM
not listed: [6] | [7] | [13] | [17] | [18]
inactive: all other assays above

CS(=O)(=O)Nc1ccc([N+](=O)[O-])cc1Oc1ccccc1
inactive: [1] | [13] | [2] | [4] | [5] | [6] | [11] | [12]
active: [14] 11.8 µM | [15] 20.9 µM

COc1ccccc1OCCNCC(O)COc1cccc2[nH]c3ccccc3c12 (centres undefined)
active: [9] 16.6 µM
inactive: [10]

COc1cc2nc(N(C)CCCNC(=O)C3CCCO3)nc(N)c2cc1OC (centres undefined)
inactive: [2] | [4] | [5] | [6] | [9] | [10] | [12]

O=C1N(c2ccccc2)c2ccccc2C1(Cc1ccncc1)Cc1ccncc1
not listed: [1] | [2] | [3] | [7] | [15] | [16] | [18]
inactive: all other assays above

O=c1c(-c2ccc(O)cc2)coc2cc(O)cc(O)c12
active: [17] 16.6 µM | [3] 14.8 µM | [15] 5.26 µM | [12] 2.64 µM
inactive: [13] | [2] | [4] | [6] | [9]

O=c1c(O)c(-c2ccc(O)c(O)c2)oc2cc(O)cc(O)c12
active: [13] 11.8 µM | [2] 20.9 µM | [18] 0.0166 µM | [16] 11.8 µM | [9] 20.9 µM | [10] 16.6 µM

CCOC(=O)c1ncn2c1CN(C)C(=O)c1cc(F)ccc1-2
active: [14] 16.6 µM | [15] 5.9 µM
not listed: [1] | [2] | [8] | [11] | [18]
inactive: all other assays above

Clc1ccccc1C(c1ccccc1)(c1ccccc1)n1ccnc1
active: [18] 0.0093 µM | [6] 18.7 µM | [7] 0.0743 µM | [16] 16.6 µM | [9] 14.8 µM | [10] 18.7 µM | [15] 16.6 µM | [12] 7.43 µM
inactive: [2]

CC(C)Cc1ccc(C(C)C(=O)O)cc1 (centres undefined)
active: [16] 1.62 µM
inactive: [13] | [17] | [14] | [3] | [4] | [5] | [6] | [9] | [11]

CC12CC3CC(C)(C1)CC(N)(C3)C2
inactive: [14] | [3] | [4] | [18] | [7] | [15]
active: [16] 20.9 µM | [10] 20.9 µM

CN1CCC(=C2c3ccccc3C=Cc3ccccc32)CC1
active: [13] 9.35 µM | [16] 11.8 µM | [9] 11.8 µM | [10] 7.43 µM | [11] 23.5 µM | [12] 20.9 µM
inactive: [3] | [18]

COC(=O)Nc1nc2ccc(C(=O)c3cccs3)cc2[nH]1
active: [17] 0.001 µM | [14] 0.0042 µM | [3] 0.001 µM | [4] 0.0017 µM | [5] 0.001 µM | [6] 0.001 µM | [7] 0.001 µM | [16] 0.001 µM | [9] 0.0132 µM | [15] 0.0026 µM

Fc1ccc([C@@H]2CCNC[C@H]2COc2ccc3c(c2)OCO3)cc1
active: [9] 10.5 µM | [15] 14.8 µM
inactive: [2] | [3] | [4] | [6] | [10] | [12]

Cc1cn([C@H]2C=C[C@@H](CO)O2)c(=O)[nH]c1=O
active: [18] 0.0108 µM | [10] 12.1 µM
not listed: [1] | [6] | [8] | [13] | [15] | [16]
inactive: all other assays above
